8 molecules from PubChem BioAssay (NCI) can be followed below.

Compounds without any hit were thinned out: in the full panel of roughly 83,000, 20% have a hit.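 Cells were grown in 96-well plates and exposed to the test compound at a single concentration for 48 hours; results are reported as percent growth, with values below 10 considered active.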 Values without a mark were called inactive. Calls of active or inactive are those of the source.

Among the test systems are NCI-H23 lung; NCI-H322M lung; HOP-62 NSCLC; NCI-H460 lung; HOP-92 NSCLC; NCI-H522 lung; A549/ATCC NSCLC; 786-0 renal; COLO 205 colon; DU-145 prostate; K-562 leukemia; MALME-3M melanoma; MDA-MB-231 breast; RXF 393 renal; SF-268 CNS; SF-295 CNS; SF-539 CNS; UACC-257 melanoma; M14 melanoma; HCT-15 colon.
Holding throughout (test): NCI-60 one-dose screen, 48 h (100 = growth as untreated, 0 = no growth, -100 = all killed)
What all share (conditions): 10 µM unless noted

In the case of `COc1ccccc1N1CCN(C(CNS(=O)(=O)c2ccc(Cl)cc2)c2cccnc2)CC1` (stereo not given), the growth with NCI-H23 lung was 96.6%; with NCI-H322M lung, 128%; with HOP-62 NSCLC, 94%; in the test with NCI-H460 lung it was 77.1%; in the test on HOP-92 NSCLC it was 79.5%; in the test with NCI-H522 lung, 110%. The growth in the test on A549/ATCC NSCLC is 90.8%; with 786-0 renal, 42.4%; in the test on COLO 205 colon, 108%; in the test on DU-145 prostate, 85.1%; in the test on K-562 leukemia, 28.4%; with MALME-3M melanoma, 60.2%. Further, the growth with MDA-MB-231 breast was 71%; with RXF 393 renal it was 36.3%; in the test on SF-268 CNS, 90.8%; with SF-295 CNS, 2.26% (active); with SF-539 CNS, 64.9%; in the test with UACC-257 melanoma, 120%. The growth was 104% with M14 melanoma and 49% in the test with HCT-15 colon.

On to `O=C(Nc1ncc(Cc2cccc(C(F)(F)F)c2)s1)C1COc2ccccc2O1` (stereo not given), for which the growth in the test on NCI-H23 lung was 88.6%; with NCI-H322M lung, 91.2%; in the test with HOP-62 NSCLC it was 92.1%; in the test with NCI-H460 lung, 97.7%; in the test with HOP-92 NSCLC, 72.2%; in the test with NCI-H522 lung, 67.8%. Further, the growth is 74.7% in the test on A549/ATCC NSCLC; 99.2% with 786-0 renal; 104% with COLO 205 colon; 105% in the test with DU-145 prostate; 63.3% with K-562 leukemia; 71.8% in the test on MALME-3M melanoma. Further, the growth in the test with MDA-MB-231 breast was 95.1%; in the test on RXF 393 renal, 79%; in the test on SF-268 CNS it was 87.6%; in the test on SF-295 CNS it was 86.4%; with SF-539 CNS, 95.8%; in the test with UACC-257 melanoma, 88.1%. Besides, the growth is 88.5% in the test with M14 melanoma and 72% with HCT-15 colon.

`O=C(CCc1nnc2sc(COc3ccccc3)nn12)c1nc2ncccc2[nH]1`: the growth was 85.4% with NCI-H23 lung; 91.9% in the test on NCI-H322M lung; 90.7% in the test with HOP-62 NSCLC; 93.3% in the test with NCI-H460 lung; 93.6% in the test on HOP-92 NSCLC; 79.4% in the test on NCI-H522 lung. The growth is 107% in the test on A549/ATCC NSCLC; 108% in the test with 786-0 renal; 107% in the test with COLO 205 colon; 106% in the test on DU-145 prostate; 107% in the test on K-562 leukemia; 91.4% with MALME-3M melanoma. Besides, the growth with MDA-MB-231 breast is 91.8%; in the test on RXF 393 renal it was 98.4%; with SF-268 CNS, 96%; in the test on SF-295 CNS, 103%; with SF-539 CNS, 100%; in the test on UACC-257 melanoma it was 98.9%. In addition, the values for the growth in the test with M14 melanoma and in the test on HCT-15 colon were 95.6% and 100%, respectively.

Take `Clc1ncccc1Nc1ccc2nnc(-c3ccncc3)n2n1`: the growth is 93.2% in the test on NCI-H23 lung; 106% in the test with NCI-H322M lung; 102% with HOP-62 NSCLC; 103% with NCI-H460 lung; 110% with HOP-92 NSCLC; -58.6% (active) in the test on NCI-H522 lung. Further, the growth in the test on A549/ATCC NSCLC is 102%; with 786-0 renal it was 101%; with COLO 205 colon, 109%; in the test on DU-145 prostate it was 107%; in the test on K-562 leukemia, 66.8%; with MALME-3M melanoma, 98.5%. Moreover, the growth is 105% with MDA-MB-231 breast; 114% in the test with RXF 393 renal; 93.3% in the test with SF-268 CNS; 105% in the test on SF-295 CNS; 99.7% in the test on SF-539 CNS; 102% in the test with UACC-257 melanoma. Further, the growth is 98.6% in the test with M14 melanoma and 87.1% in the test with HCT-15 colon.

Turning to `O=C1/C(=C/c2ccc(O)cc2)COc2ccc(O)cc21`, the growth was 92.2% with NCI-H23 lung; 98.2% with NCI-H322M lung; 114% in the test with HOP-62 NSCLC; 105% in the test on NCI-H460 lung; 124% in the test on HOP-92 NSCLC; 87.7% in the test with NCI-H522 lung. The growth is 107% with A549/ATCC NSCLC; 109% with 786-0 renal; 114% in the test with COLO 205 colon; 104% in the test on DU-145 prostate; 55.9% with K-562 leukemia; 100% in the test with MALME-3M melanoma. The growth in the test on MDA-MB-231 breast was 107%; with RXF 393 renal, 125%; in the test on SF-268 CNS, 101%; in the test with SF-295 CNS, 107%; in the test with SF-539 CNS it was 98.1%; in the test with UACC-257 melanoma, 104%. In addition, the growth in the test with M14 melanoma is 102%; in the test with HCT-15 colon, 75.9%.

For `O=c1c(-c2nc3ccccc3[nH]2)cc2ccccc2n1Cc1cn(Cc2ccc(F)cc2)nn1`, the growth with NCI-H23 lung is 23.5%; in the test on NCI-H322M lung, 19.4%; in the test on HOP-62 NSCLC it was 21.4%; with NCI-H460 lung it was -10.7% (active); with HOP-92 NSCLC, 34.9%; with NCI-H522 lung, 19.5%. Also, the growth in the test on A549/ATCC NSCLC was 11.4%; with 786-0 renal, -23.2% (active); in the test with COLO 205 colon it was 18.2%; in the test on DU-145 prostate, -23.5% (active); in the test on K-562 leukemia it was 17.7%; with MALME-3M melanoma, 12.8%. The growth was 4.33% (active) with MDA-MB-231 breast; -25.5% (active) in the test with RXF 393 renal; 29.4% in the test on SF-268 CNS; 1.67% (active) with SF-295 CNS; -55.9% (active) in the test with SF-539 CNS; 49.9% with UACC-257 melanoma. The growth with M14 melanoma is -20.7% (active); in the test with HCT-15 colon, 16.9%.

`O=C(COc1cc(O)c2c(=O)cc(-c3ccccc3)oc2c1)Nc1ccccc1`: the growth with NCI-H23 lung was 83.7%; with NCI-H322M lung, 85.6%; in the test on HOP-62 NSCLC, 101%; in the test with NCI-H460 lung, 61.6%; in the test with HOP-92 NSCLC, 89.9%; in the test with NCI-H522 lung, 81.5%. In addition, the growth with A549/ATCC NSCLC is 84.6%; with 786-0 renal, 81.9%; in the test with COLO 205 colon, 108%; with DU-145 prostate, 81.5%; in the test with K-562 leukemia it was 95.3%; in the test with MALME-3M melanoma, 97.7%. In addition, the growth in the test on MDA-MB-231 breast is 72.9%; with RXF 393 renal, 98.3%; in the test on SF-268 CNS, 91%; in the test on SF-295 CNS, 101%; with SF-539 CNS, 91%; with UACC-257 melanoma it was 97.3%. The growth with M14 melanoma is 85.4%; in the test with HCT-15 colon it was 96%.

Regarding `O=C(c1nc2ccccc2[nH]1)C1C(c2cccc([N+](=O)[O-])c2)C2CC3CCCCC3N2[C@@]12C(=O)Nc1cc(Cl)ccc12` (stereo not given in full), the growth in the test on NCI-H23 lung is 37.3%; with NCI-H322M lung it was 42.2%; with HOP-62 NSCLC it was 48.1%; with NCI-H460 lung, 9.08% (active); with HOP-92 NSCLC, 16.9%; in the test with NCI-H522 lung it was 52.4%. Also, the growth in the test with A549/ATCC NSCLC was 17.8%; with 786-0 renal, 25.6%; in the test with COLO 205 colon it was 12.6%; with DU-145 prostate it was 27%; with K-562 leukemia it was 24.2%; in the test on MALME-3M melanoma, 29.3%. Besides, the growth is 18.6% in the test on MDA-MB-231 breast; -52.5% (active) in the test on RXF 393 renal; 39.9% in the test on SF-268 CNS; 24.8% in the test with SF-295 CNS; 48.4% in the test on SF-539 CNS; 43.5% in the test with UACC-257 melanoma. Further, the growth in the test with M14 melanoma is 21.5%; in the test with HCT-15 colon, 20.9%.
